58 molecules from ChEMBL document CHEMBL1157539, “Thousands of chemical starting points for antimalarial lead identification” (Nature, 2010) can be followed below.

Molecules are shown by their SMILES. The full ranking holds about 13,000 compounds; the median of “IFI” is about 4, and the highest 2% start at about 17. Many of the other results were omitted from the sample, so the highest values are more common in it than they were.

The nature of this experiment: GSK_TCMDC: Inhibition Frequency Index (IFI). The number of non-kinase HTS assays where a compound showed > 50 % inhibition, expressed as a percentage of the number of such assays in which the compound was tested. Format: functional.
`O=C(Nc1cccc(C(F)(F)F)c1)Nc1ccc(F)c([N+](=O)[O-])c1`: the IFI came to 15.8%.

On to `O=C(/C=C/c1ccc(Cl)c(Cl)c1)NCCCCCN1CCC(CCNC(=O)/C=C/c2ccc(Cl)c(Cl)c2)CC1`, for which the IFI is 11.2%. In turn, `COc1ccc(-c2cnc3ccc(NCCCO)nn23)cc1OC` came in with an IFI of 6.77%. Molecule `N=C1N=C(N)NCN1OCc1ccc(Cl)c(Cl)c1` yielded an IFI of 0.72%. For `Cc1ccc(-n2c(Sc3ncnc4sccc34)nnc2N2CCCC2)cc1`, the IFI is 6.06%.

In the case of `Cc1ccc2c(=O)cc(CCc3cccc(F)c3F)n(CC(=O)N(Cc3ccc(-c4ccc(C(F)(F)F)cc4)cc3)C3CCN(C)CC3)c2n1`, the IFI was 8.51%. Consider `COc1cc2ccccc2c(CNCCCCCCNCc2c(OC)c(OC)cc3ccccc23)c1OC`, for which the IFI worked out at 12.1%. `FC(F)(F)c1ccc2[nH]c(-c3ccc(-c4cccc(CNCc5ccccc5)c4)cc3)nc2c1` returned an IFI of 12.5%. Molecule `NCCCN(Cc1ccc(Cl)c(Cl)c1)C(=O)Nc1ccc(Cl)c(Cl)c1` returned an IFI of 17.7%.

In the case of `Cc1cc(OCCCn2ccnc2)ccc1-c1csc(/N=C(\N)NCc2ccccc2)n1`, the IFI came out at 5%. With `COc1cc(NCCCNCc2cn(Cc3cc(Br)cc(Br)c3)c3ccccc23)nc2ccccc12` the figure was 17.4%. In turn, `Cc1cc(NCCc2ccccc2)nc(NC(=N)Nc2ccc(Cl)cc2)n1` gave an IFI of 3.82%. With `COc1ccc2c(=NN=Cc3ccccc3Cl)cc(C)[nH]c2c1` the figure was 3.65%; with `CCN(CC)/C(=N\CCCCCC/N=C(\NC(=N)c1ccc(Cl)cc1)N(CC)CC)NC(=N)c1ccc(Cl)cc1`, 12.2%. With `CC(C)N1CCN(C(CN2CCN(CCCOc3cccc(F)c3)CC2)c2ccc(F)cc2)CC1` (stereo not drawn) the figure was 6.2%. In the case of `CCN(CC)CCCCCNc1c2ccc(Cl)cc2nc2ccc(OC)cc12`, the IFI was 8.03%. In the case of `O=C(Nc1ccc(C(F)(F)F)cc1)Nc1cccc([N+](=O)[O-])c1`, the IFI stood at 19.1%. `CN/C(=N\O)NCCN(C)C`: the IFI came out at 1.43%.

`N=C(N)c1ccc2[nH]c(SCc3ccccc3)nc2c1` yielded an IFI of 0.94%. On to `CC(C)C[C@H](Nc1ccnc(NCC2CCCCC2)n1)C(=O)NCCOc1ccccc1`, for which the IFI was found to be 13%. With `COc1cc(NCC(C)CNCc2cn(Cc3ccccc3)c3ccccc23)nc2ccccc12` (stereo not drawn) the figure was 7.19%. With `CCCCOC(=O)c1ccc(NC(=O)Nc2ccc(Cn3ncc(N4CCCNCC4)c(Cl)c3=O)cc2)cc1` the figure was 5.97%. With `COc1ccc2c(NN=Cc3ccc(N(C)C)cc3)ccnc2c1` the figure was 5.8%.

`Nc1nccc2ccc(-c3ccc(NC(=O)Nc4cc(C(F)(F)F)ccc4F)cc3)cc12` returned an IFI of 20.2%. With `CN(C)c1ccc(CN2CCC(CNC(=O)c3cc(-c4cccc(F)c4)cs3)C2)cc1` (stereo not drawn) the figure was 6.12%. As to `Cc1cccc(N2CCN(C3CCC(NC(=O)c4cc5ccccc5[nH]4)CC3)CC2)c1C` (stereo not drawn), the IFI came to 22.9%. With `Cc1ccc(NC(=O)Nc2ccc(Cl)c(C(F)(F)F)c2)cc1-c1ccc(C(=O)Nc2ccncc2)cc1` the figure was 18.3%. For `COc1cc([N+](=O)[O-])ccc1NC(=O)c1cc(Cl)ccc1O`, the IFI is 35.6%. With `Oc1ccc2ccccc2c1CNCCC1CCCCC1` the figure was 2.96%.

Consider `O=C(Nc1ccc(N2CCC(Nc3ccccn3)CC2)cc1)c1cnc(Cl)c(Cl)c1`, for which the IFI amounted to 17.4%. In the case of `Cc1nc(C)c(-c2ccc(Oc3ccc(Cl)cc3Cl)cc2)c(O)c1Br`, the IFI is 1.52%.

Molecule `CCCCCCCN1CC[C@@H](CCCc2ccnc3ccc(OCCCCNC(N)=O)cc23)[C@@H](CC)C1` showed an IFI of 8.76%. Regarding `Cc1ccc(CNC(=O)[C@H](Cc2ccccc2)Nc2cc(C)nc(NCc3ccccc3C)n2)cc1`, the IFI was 4.88%. With `Oc1ccc(CCNc2nc(NCCCOc3ccccc3-c3ccncc3)nc(N3CCNCC3)n2)cc1` the figure was 1.72%; with `NC1=NC2(CCCCC2)N(OCCCCCCCCNc2nc(N)nc(N)n2)C(N)=N1`, 1.44%. With `CCOC(=O)c1ccc(-c2cnc(N)c(-c3nc4cccc(C)c4[nH]3)c2)cc1` the figure was 0.69%; with `Cc1cccc2nc(-c3cccc(-c4cccc(NC(=O)C(C)CN(C)C)c4)c3)[nH]c12` (stereo not drawn), 3.6%. With `Oc1ccc(CCCNc2nc(NCc3cccc4ccccc34)nc(N3CCNCC3)n2)cc1` the figure was 7.69%; with `COc1ccc(Cn2c(Nc3cccc(C(F)(F)F)c3)nc3cc(C(=O)NCCCN(C)C)ccc32)cc1Cl`, 2.14%.

As to `Oc1ccc(CCNc2nc(NCCOc3cccc4ccccc34)nc(N3CCNCC3)n2)cc1`, the IFI was found to be 16.4%. As for `CCC1CN2CCc3c([nH]c4ccccc34)[C@@H]2C[C@@H]1CC1NCCc2cc(OC)c(OC)cc21` (stereo partly drawn), the IFI amounted to 8.33%. `CCCCOc1cc(CNCCCCCCNCc2cc(OCCCC)cc3ccccc23)c2ccccc2c1` came in with an IFI of 12.5%. Molecule `CCCCCCN1CCCN(Cc2ccc(C(=O)Nc3ccc(C(C)C)cc3)cc2)CC1` came in with an IFI of 19.7%. With `CNc1ccc(CNCc2ccc(-c3ccc(-c4nc5cc(C(F)(F)F)ccc5[nH]4)cc3)cc2)cc1` the figure was 14.1%; with `CC(CCON1C(N)=NC(N)=NC1(C)C)c1ccc(Cl)c(Cl)c1` (stereo not drawn), 7.09%. With `O=C(Nc1ccc(SC(F)(F)F)cc1)Nc1ccc(Cl)c(Cl)c1` the figure was 18.7%. The molecule `CC(C)(C)c1cc(Cl)cc(C(=O)Nc2cc([N+](=O)[O-])ccc2Cl)c1O` displayed an IFI of 13.7%. Turning to `CCOC(=O)C(NC(=O)c1ccc([N+](=O)[O-])o1)C(C)C` (stereo not drawn), the IFI came to 1.41%. With `CCCNCc1ccc(-c2ccc(CN(CCOC)C(=O)c3cccc(C#N)c3)cc2)nc1` the figure was 0.7%. `CCOc1ccccc1N1CCN(CCCNC(=O)/C(=C/C=C/c2cc3cc(Cl)c(Cl)cc3[nH]2)OC)CC1` had an IFI of 10.8%. With `CCCCOc1cc(OC)c2ccccc2c1CCNCCCCNCCc1c(OCCCC)cc(OC)c2ccccc12` the figure was 19.1%; with `Cc1cc(Nc2ccncc2)n2nc(C)c(-c3ccc(Cl)cc3)c2n1`, 1.69%; with `Cc1ccc(NC(=N)Nc2ncccc2OCc2c(F)cccc2Cl)cc1`, 22%. For the molecule `Oc1c(C(Nc2nc3ccccc3s2)c2ccc(OC(F)F)cc2)ccc2cccnc12` (stereo not drawn), the IFI was 9.4%. As for `COc1ccc(C#Cc2ccc(-c3c(C)[nH]c(C)c(Cl)c3=O)cc2)cc1`, the IFI was 0.88%. With `Cc1ccc(NC(=O)c2ccc(Cl)c(Cl)c2)cc1-c1ccc(C(=O)Nc2ccncc2)cc1` the figure was 8.82%. With `O=C(Nc1ccc(CCNCc2ccccc2)cc1)Nc1ccc(OC(F)(F)F)cc1` the figure was 0.72%; with `Cc1ccccc1CN1CCCN(Cc2ccc(C(=O)Nc3ccc(Cl)cc3)cc2)CC1`, 10.2%.
